High-throughput results as filed in PubChem.
DAX1 inh: DAX1 (NR0B1) inhibitors, primary screen, cell-based, HEK293, Gal4-DAX1, luciferase luminescence | AID 504766, 2011 | HEK293 Gal4-DAX1 luciferase reporter | Nuclear receptor subfamily 0 group B member 1 (Homo sapiens), P51843 | 340,000 tested, 0.99% active | inhibition, % at 6.75 µM;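 active means inhibition above the mean over all tested compounds plus 3 SD, cut at about 4.2% in these data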;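 further: 0% = DAX1-transfected cells with DMSO and 100% = empty-vector control cells with DMSO; inhibition shows as a rise in luminescence from relieved DAX1 repression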
Target sequence (P51843 207-470 limits assumed): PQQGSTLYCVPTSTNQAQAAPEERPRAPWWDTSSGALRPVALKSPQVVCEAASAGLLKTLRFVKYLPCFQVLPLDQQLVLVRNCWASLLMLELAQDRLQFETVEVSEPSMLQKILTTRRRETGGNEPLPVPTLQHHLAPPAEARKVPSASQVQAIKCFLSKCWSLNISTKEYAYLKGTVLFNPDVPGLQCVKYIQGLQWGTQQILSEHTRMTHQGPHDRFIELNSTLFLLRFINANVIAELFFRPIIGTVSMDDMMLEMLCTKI
GAA850 FXN act: FXN promoter activators, primary screen, cell-based, luciferase luminescence, HEK293 lucGAA850. HEK293 lucGAA850 FXN promoter luciferase reporter, 24 h; percent of 10 µM SAHA response. activation, % at 6 µM. 360,000 tested, 0.56% active;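 active means activation above the average of all compounds screened plus 3 SD, cutoff fixed separately per campaign, cut at about 7.5% in these data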;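 further: 0% = DMSO wells and 100% = 10 µM SAHA wells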
HSP90 inh: HSP90 inhibitors, primary screen, cell lysate, luminescence | Heat shock protein HSP 90 (rabbit reticulocyte lysate; luciferase refolding) | Rabbit reticulocyte lysate, luciferase refolding luminescence, 3 h | inhibition, % at 5.6 µM | 290,000 tested, 0.91% active | AID 1789, 2009;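 active means inhibition above the screen-wide mean plus 3 SD, computed separately per campaign, cut at about 16% in these data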;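 further: 0% = DMSO wells and 100% = 60 µM geldanamycin wells; inhibitors lower the luminescence because luciferase stays unfolded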
HSF-1 act: HSF-1 activators, primary screen, NIH3T3-HGL cells, MG132 stress, luminescence, single point; NIH3T3-HGL HSF-1 luciferase reporter, 8 h; 100% = twice DMSO control signal; activation, % at 9 µM; 300,000 tested, 1.7% active; AID 504408, 2011;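 active means mean replicate activation of at least 50% with a set share of replicates each reaching 50%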;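 further: 0% = median of the neutral control wells and 100% = twice that signal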
HSF1 inhib: HSF1 inhibitors in luciferase reporter cells, primary screen, cell-based, NIH3T3, luminescence. NIH3T3-HGL HSE-luciferase, MG132-induced, luminescence 8 h; stronger effect = lower value. activity change, negative = inhibition, % at 7.5 µM (by protocol). AID 2098, 2009. 300,000 tested, 0.77% active;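 active means more than half of replicate wells show activity change below -50%, luminescence cut by over half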;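 further: luciferase reports HSF-1 transcriptional activity via heat shock element; 0% = median of DMSO wells and -100% = zero luminescence signal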
AHR act: AHR activators, primary screen, cell-based, luminescence, luciferase reporter, human. Aryl hydrocarbon receptor (Homo sapiens), P35869. AHR-responsive luciferase reporter cells. activation, % at 5 µM. 320,000 tested, 2.5% active. AID 2796, 2010; in the data active means activation above about 47%;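 further: 0% = vehicle wells and 100% = reference agonist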
Numbers without * were called inactive; / = not tested or not shown. The list is not random: actives were taken first. Their share in the collection is about 5.9%.

SMILES	DAX1 inh	GAA850 FXN act	HSP90 inh	HSF-1 act	HSF1 inhib	AHR act
COCCN(CCOC)C(=S)Nc1cc(S(=O)(=O)N(C)C)ccc1C	-0.2	1.8	-0.1	2.7	-6.0	0.1
COc1ccc(-c2nnc(-c3cccs3)o2)cc1OC	1.1	4.8	-1.7	59.7*	38.7	0.8
Cc1cc(NS(=O)(=O)c2ccc(NC(=O)/C=C/c3ccccc3)cc2)nc(C)n1	0.8	1.9	/	/	/	-0.8
COc1ccc(OC)c(S(=O)(=O)Nc2ccccc2C)c1	1.1	-0.8	-0.4	-10.8	3.8	-0.2
COc1ccc(NC(=O)Nc2cc(C(C)(C)C)on2)cc1OC	-0.1	1.7	-3.6	-1.2	-0.5	11.5
O=C(Nc1ccc(F)cc1)N1CCOCC1	-0.9	2.7	-0.1	-64.1	-53.5*	-4.3
CC(=C/c1ccccc1)/C=N/NC(=O)c1ccccn1	/	0.5	16.5*	30.9	9.8	-2.7
CCn1cnc2sc(C(=O)Nc3ccccc3OC)c(C)c2c1=O	0.6	3.5	-0.2	-12.9	-2.4	67.6*
COCc1cc(CN2CCN(CCc3ccccc3)C(CCO)C2)ccc1OC (stereo not given)	1.0	0.7	2.1	190.3*	155.5	0.4
c1ccc(CSc2nnc(-c3cccnc3)o2)cc1	1.8	4.0	-0.6	25.0	10.2	1.3
O=C1c2ccccc2OC2(C=Cc3ccccc3O2)N1Cc1ccccc1 (stereo not given)	0.8	-4.6	-0.5	-2.2	2.2	-0.6
O=C(NC1CCCCC1)c1ccc(-c2ccccc2[N+](=O)[O-])o1	2.8	7.1	-0.9	43.9	27.2	59.4*
O=C(N/N=C/C(Br)=C/c1ccccc1)C(O)c1ccccc1 (stereo not given)	0.0	5.9	3.5	61.4*	52.3	8.3
CC(=O)Nc1ccc(C=CC=Cc2cccc([N+](=O)[O-])c2)cc1	1.6	3.5	/	/	/	/
CN1C(=O)CSc2ccc(NC(=O)N3CCc4ccccc43)cc21	2.3	-1.0	5.3	5.5	-0.3	-1.8
O=C(CCNC(=O)c1ccccc1)NCCCc1ccccc1	0.1	1.4	/	/	/	1.8
O=C1CC(c2ccc(Cl)cc2)n2nc(NS(=O)(=O)c3ccc(F)cc3)nc2N1 (stereo not given)	1.6	-1.5	0.4	63.9*	14.8	12.6
CCOc1ccc(C2N(c3ccc(F)cc3)C(=O)C3CCCN32)cc1OC (stereo not given)	-0.8	-0.1	0.4	-64.7	-52.2*	0.7
CC(C)C(=O)Nc1ccc(N2CCOCC2)c(S(=O)(=O)Nc2ccccc2Cl)c1	-0.6	1.1	/	/	/	-0.7
Cc1cc(C)c(-c2cc(NC(=O)CSc3nncn3C)n(-c3ccccc3)n2)cc1C	-1.8	1.7	-1.2	22.2	9.9	64.4*
O=C(NCc1cccs1)c1ccccc1C(=O)NCc1cccs1	2.6	-1.9	-2.1	-2.6	-9.0	-0.1
Cc1cccc(N2CCN(C(=O)CCCCCn3c(=S)[nH]c4ccc(N5CCOCC5)cc4c3=O)CC2)c1C	0.0	0.5	2.7	-3.8	-7.6	-2.0
NC(=O)CCn1cnc2ccccc21	4.3*	2.2	5.2	-1.4	-7.2	-1.5
C=C1C(=O)O[C@H]2[C@H]1[C@@H](O)CC(=C)[C@@H]1CC(=O)[C@@H](C)[C@H]21	-1.4	9.3*	3.8	1.5	10.9	-0.9
COc1ccc(S(=O)(=O)N2CCCCC2)cc1NC(=O)CCNC(=O)c1ccc(Br)cc1	-1.4	1.4	/	-1.9	4.6	2.8
SMILES	DAX1 inh	GAA850 FXN act	HSP90 inh	HSF-1 act	HSF1 inhib	AHR act
C/C(=N\O)c1ccc2[nH]ccc2c1	0.7	1.9	0.5	19.0	8.7	7.6
CS(=O)(=O)c1ccc(C(=O)OCC(=O)NCc2cccs2)cc1[N+](=O)[O-]	0.0	8.8*	/	/	/	1.2
COc1ccc(-c2csc3nc(-c4ccccc4)oc(=O)c23)cc1OC	0.5	1.2	-2.5	-0.3	-1.3	-1.3
COc1ccccc1OCCCOc1ccc([N+](=O)[O-])cc1Cl	2.4	5.4	-2.6	64.6*	56.8	20.3
COc1ccc2ccccc2c1/C=N/NC(=O)c1cccc(C)c1	1.9	-0.7	/	0.7	1.2	17.9
O=C(Nc1ccc(Cl)cn1)Nc1ccccc1F	6.9*	2.1	-3.6	36.0	19.5	38.7
CC(CNc1nc2ccc(Cl)cc2n2cnnc12)c1ccccc1 (stereo not given)	5.5*	1.3	4.9	49.6	4.0	6.8
Cc1nc2cc(NC(=O)NCc3ccc4c(c3)OCO4)ccc2o1	1.3	0.4	-0.8	5.6	-6.0	-1.7
N#Cc1cc(-c2ccccc2)nc(N2CCNCC2)n1	0.8	3.4	2.2	-4.2	-0.9	49.5*
COc1ccc(N2CCN(CNC(=O)c3ccccc3)CC2)cc1	2.6	-0.2	3.5	3.1	-4.7	/
O=C(CC12CC3CC(CC(Br)(C3)C1)C2)NC1CCCC1	0.1	1.9	1.1	-3.9	-6.8	0.2
CCOC(=O)N1CCC(N2C(=O)c3ccccc3C2Nc2ccc3c(c2)OCCO3)CC1 (stereo not given)	-2.5	-7.6	9.9	-71.9	-68.6*	0.1
CS(=O)(=O)c1nc(-c2cccs2)cc(C(F)(F)F)n1	/	/	4.7	-89.8	-89.8*	-1.0
O=C(O)c1cc(Br)ccn1	0.8	0.2	0.5	-0.7	-2.1	-2.8
CCOn1c(=O)c(-c2cccc(Br)c2)[n+]([O-])c2ccccc21	0.3	-0.4	2.5	34.0	8.1	/
Oc1ccc(/C=N/NC(=S)NC2CC3CCC2C3)cc1 (stereo not given)	2.3	5.8	1.0	26.8	34.3	-2.8
COCc1cc(C)nc(SCc2ccccc2)c1C#N	-0.7	3.5	-4.8	4.3	-5.3	-1.0
CNC(=S)N(CCc1c(C)[nH]c2ccc(F)cc12)Cc1ccco1	-1.2	-0.7	-1.9	43.9	11.8	17.8
c1ccc(CNc2nc3ccccc3n3cnnc23)cc1	0.6	5.3	16.3*	-1.4	-4.7	2.8
O=C(N/N=C/c1cccnc1)c1cc(-c2cccs2)nc2ccccc12	0.2	-2.8	0.3	7.4	2.9	75.9*
CC(=O)N1CCN(S(=O)(=O)c2cccc(C(=O)OCC(=O)N(CCC#N)c3ccc(F)cc3)c2)CC1	-0.4	1.0	/	/	/	0.1
